According to PubChem BioAssay (NCATS):
Records with an inconclusive call do not appear. The source made the active and inactive calls. Calls come from the whole dose curve; as a rule, active = well fitted curve in the direction sought with a large enough effect; inconclusive = small, poorly fitted or top-dose-only effect, or another doubt; inactive = no such curve, though single readings can be large; an effect the other way counts as inactive or inconclusive. Where a SMILES comes first, the peptide text is derived from it. Bridges are numbered along the chain shown (N, C = ends). [ ]: non-standard residue; d: D form. hArg = N=C(N)NCCCC[C@H](N)C(=O)O; Mpa = O=C(O)CCS

Tests used:
[1] = qHTS assay to identify small molecule inhibitors of chordoma cells - UCH-2 (AID 1259356); note: series mostly up to about 46 µM
[2] = P-glycoprotein substrates identified in KB-8-5-11 adenocarcinoma cell line, qHTS therapeutic library screen (AID 1346987); conditions: outcome: dose series up to 44.5 µM; note: series mostly up to about 44 µM; nearly all actives have a fitted effect of over 65% in size
How it was run: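 Luminescence from CellTiter-Glo, read 5 min after addition, quantified survival of KB-8-5-11 (P-gp-overexpressing) cells exposed to compounds for 72 h. AC50 was derived from concentration-response curves.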

[3] = NS1 protein of Zika virus - qHTS assay to identify small molecule inhibitors in human HEK 293 cells (AID 1347053); note: series mostly up to about 46 µM; nearly all actives have a fitted effect of over 55% in size
How it was run: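 Compound-treated (1 h pre-infection) HEK 293 cells infected with ZIKV MR766, MOI = 0.5; after 24 h at 37 C, NS1 read by TR-FRET; data normalized to uninfected and infected controls.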

[4] = qHTS of pediatric cancer cell lines to identify multiple opportunities for drug repurposing: Primary screen for TC32 cells (AID 1347089); note: nearly all actives have a fitted effect of over 60% in size
How it was run: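 Luminescent ATP read-out (CellTiter-Glo) of metabolically active TC32 cells after 48 h exposure. Concentration-response curves came from 11-point (MIPE, 0.78 nM–46 µM) or 8-point (NPC, 0.59 nM–46 µM) primary titrations; follow-up used 11 points.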

[5] = qHTS of pediatric cancer cell lines to identify multiple opportunities for drug repurposing: Primary screen for DAOY cells (AID 1347090); note: series mostly up to about 46 µM; nearly all actives have a fitted effect of over 55% in size
How it was run: (§1)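 Cell viability, CellTiter-Glo luminescence; 500-1,000 cells/well, 8- or 11-point titration, 48 h compound exposure at 37 degrees C, 5% CO2. Controls: DMSO neutral, bortezomib 2.3 µM final as positive.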

[6] = qHTS of pediatric cancer cell lines to identify multiple opportunities for drug repurposing: Primary screen for SJ-GBM2 cells (AID 1347091)
How it was run: as §1

[7] = qHTS of pediatric cancer cell lines to identify multiple opportunities for drug repurposing: Primary screen for A673 cells (AID 1347092); note: nearly all actives have a fitted effect of over 45% in size
How it was run: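 Cell viability of A673 measured by CellTiter-Glo ATP luminescence after 48 hours compound exposure. Dilution series spanned 0.78 nM to 46 µM (MIPE, 11-point) or 0.59 nM to 46 µM (NPC, 8-point); bortezomib 2.3 uM positive control.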

[8] = qHTS of pediatric cancer cell lines to identify multiple opportunities for drug repurposing: Primary screen for SK-N-MC cells (AID 1347093); note: series mostly up to about 46 µM
How it was run: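 Metabolically active cells were quantified by ATP-dependent luminescence (CellTiter-Glo, 15 min at room temperature) following 48 h treatment. Cells had been plated at 500-1,000 per well and settled for 5 h beforehand.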

[9] = qHTS of pediatric cancer cell lines to identify multiple opportunities for drug repurposing: Primary screen for BT-37 cells (AID 1347094); note: series mostly up to about 57 µM
How it was run: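 Primary screen of approved and investigational compounds on cells in growth media at 37 degrees C, 5% CO2. MIPE set at 11-point and NPC set at 8-point dilutions; viability scored by ATP-based luminescence at 48 hours.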

Measured: Potency

NC(=O)[C@@H]1CSSCCC(=O)N[C@@H](CCCCN=C(N)N)C(=O)NCC(=O)N[C@@H](CC(=O)O)C(=O)N[C@@H](Cc2c[nH]c3ccccc23)C(=O)N2CCC[C@H]2C(=O)N1 ([Mpa][hArg]GDWPC-NH2; disulfide 1-7)
inactive: all assays above

CC1CC(OC(=O)c2ccccc2O)CC(C)(C)C1 (stereo not given)
not listed: [7]
inactive: all other assays above

COc1cc(O)cc(O)c1
not listed: [8]
inactive: all other assays above

Cn1c(=O)c2c(ncn2CCO)n(C)c1=O
not listed: [8]
inactive: all other assays above

O=C(O)Cn1c(C(=O)Nc2nc(-c3ccccc3Cl)cs2)cc2ccccc21
not listed: [8]
inactive: all other assays above

Cc1c(N(C)C)c(=O)n(-c2ccccc2)n1C
not listed: [7]
inactive: all other assays above

CCCCCC(N)=O
not listed: [8]
inactive: all other assays above

O=c1[nH]c2cc(C(F)(F)F)c(N3CCOCC3)cc2n(CP(=O)(O)O)c1=O
not listed: [8]
inactive: all other assays above

Cc1c(C(=O)NCCO)[n+](=O)c2ccccc2n1[O-]
not listed: [7]
inactive: all other assays above

Cc1cccc(Nc2ccccc2C(=O)O)c1C
not listed: [8]
inactive: all other assays above

O=C(Cn1ccnc1[N+](=O)[O-])NCCO
not listed: [7]
inactive: all other assays above

O=C(O)Cc1ccc(CCNS(=O)(=O)c2ccc(Cl)cc2)cc1
not listed: [8]
inactive: all other assays above

O=C(Cn1ccnc1[N+](=O)[O-])NCc1ccccc1
not listed: [7]
inactive: all other assays above

O=C(O)c1ccccc1C(=O)Nc1ccc(S(=O)(=O)Nc2nccs2)cc1
not listed: [8]
inactive: all other assays above

Cc1c(NC(C)C)c(=O)n(-c2ccccc2)n1C
not listed: [7]
inactive: all other assays above

O=C(O)c1cc(=O)c2ccccc2o1
not listed: [7]
inactive: all other assays above

COc1ccccc1OCC(O)CO (stereo not given)
not listed: [8]
inactive: all other assays above

Cc1c(Cn2ccnc2)c2ccccc2n1CCC(=O)O
not listed: [7]
inactive: all other assays above

CCCNC(C)C(=O)Nc1c(C)csc1C(=O)OC (stereo not given)
not listed: [8]
inactive: all other assays above

O=C(O)Cc1cn(-c2ccccc2)nc1-c1ccc(Cl)cc1
not listed: [7] | [8]
inactive: all other assays above

O=C1CC[C@@H](C(=O)O)N1
not listed: [7] | [8]
inactive: all other assays above

COc1cc(C(=O)NCCCCCC(=O)O)cc(OC)c1OC
not listed: [8]
inactive: all other assays above

COc1ccc(NS(=O)(=O)c2ccc(N)cc2)nn1
not listed: [8]
inactive: all other assays above

CCN(CC)CCOC(=O)C(c1ccccc1)c1ccccc1
not listed: [8]
inactive: all other assays above

Cc1cccc(C(=O)O)c1O
not listed: [8]
inactive: all other assays above

O=C(O)c1ccc(OCCCOc2ccc(C(=O)O)cc2)cc1
not listed: [7]
inactive: all other assays above

O=C(CN1CCNCC1)NC1CCCCC1
not listed: [8]
inactive: all other assays above
